Results as given in paper PMC7819943, “Rice protein-binding microarrays: a tool to detect cis-acting elements near promoter regions in rice”.
In all, about 68,000 sequences were measured (“fluorescence intensity (a.u.)”: median about 9,100, highest 2% from about 16,000 on). Many of the other results were omitted from the sample, so the highest values are more common in it than they were.

target: OsWRKY34 (Oryza sativa, UniProt Q0JBA9 1-250); test: protein-binding microarray (RPBM); PBS, 2% BSA, 51.3 ng/ul salmon testes DNA, 50 uM zinc acetate, 200 nM TF, 25 C, 1 h; high values mean tight binding; conditions: protein: recombinant; tags: N-terminal polyhistidine and DsRed monomer fusion (pET32a); label: CyDye5-dUTP incorporated in the synthesized complementary strand; 3' TTTTT single-stranded linker to array surface; dsDNA, one strand shown
Sequence (Q0JBA9 entry or part of it): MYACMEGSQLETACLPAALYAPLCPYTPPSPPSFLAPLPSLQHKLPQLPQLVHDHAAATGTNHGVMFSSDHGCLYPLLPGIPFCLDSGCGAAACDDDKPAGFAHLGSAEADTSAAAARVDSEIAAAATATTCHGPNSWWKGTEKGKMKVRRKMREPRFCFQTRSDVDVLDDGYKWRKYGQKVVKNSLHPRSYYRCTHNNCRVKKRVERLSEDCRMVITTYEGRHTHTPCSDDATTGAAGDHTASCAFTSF
Procedure, shortened: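 In PBS with 2% BSA, salmon testes DNA and 50 µM zinc acetate, 200 nM protein was incubated on a custom Agilent array at 25 °C for 1 h and then washed off. The array had been made double-stranded by primer extension with Cy5-dUTP and blocked with 2% BSA. The proteins were transcription factors fused N-terminally to polyhistidine and DsRed, expressed in E. coli BL21-CodonPlus and purified on Ni–NTA. The binding signal is per-feature fluorescence intensity (arbitrary units) from an Axon 4000B scanner.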

Row | Sequence | binding signal
1 | TGCAGTGCGGCGTCACCTATCTCGTGGGCGCTTTCTTAGACGGAGTCACCTAGTGCAG | 9080 fluorescence intensity (a.u.)
2 | GGCGGGGCAGACGGAGGCCGACGGCTGCAGCGGGCTGGGGCGGAGTCACCTAGTGCAG | 9010 fluorescence intensity (a.u.)
3 | GTGCGCGTTCTTGGTGTTATGGAGGCGGGTCTCGGCGGGGCGGAGTCACCTAGTGCAG | 17600 fluorescence intensity (a.u.)
4 | TCATGGGCGGGTTGAGCAATGTTTCTTGTGATTAGTCTCACGGAGTCACCTAGTGCAG | 16300 fluorescence intensity (a.u.)
5 | GCTTGCTTGGTTGGTTGGTGGAGCTTGGGAGTTGAGGTCACGGAGTCACCTAGTGCAG | 11500 fluorescence intensity (a.u.)
6 | TCTACGAGGGTTTTTGCGCTTTTGTTGCTCTCCGCTCCGCCGGAGTCACCTAGTGCAG | 8160 fluorescence intensity (a.u.)
7 | ACTTAGCAGCACTTGTCCCGTTCTCCTGAAGACAGTCCAACGGAGTCACCTAGTGCAG | 9480 fluorescence intensity (a.u.)
8 | AGTGCTGGAGGAGGGAGGCGGGGAGGGGAGCCATCAGCCACGGAGTCACCTAGTGCAG | 17300 fluorescence intensity (a.u.)
9 | AGTCACGAATCAAACAACCCCTTAAACTGTATTTGATTGTCGGAGTCACCTAGTGCAG | 8060 fluorescence intensity (a.u.)
10 | AGGAGGTGTAGTAGGGTAGTGTAGGAGGTGTAGTGGAGTACGGAGTCACCTAGTGCAG | 8450 fluorescence intensity (a.u.)
11 | AGAATCTGACGTTTTATTTCTGAAACTTTCTTTGCATGCACGGAGTCACCTAGTGCAG | 8030 fluorescence intensity (a.u.)
12 | ACTATCTTAGCCATTCCAACGCCGTCTTTCCTCGGTCCTCCGGAGTCACCTAGTGCAG | 12500 fluorescence intensity (a.u.)
13 | ATTGGGTTGATATTATATTGGCAGGGCCAGAAAGTTTTACCGGAGTCACCTAGTGCAG | 8580 fluorescence intensity (a.u.)
14 | GTGGGAGGGAGGGCGGCGAGCTGCGCGGCGAACCTCGAGCCGGAGTCACCTAGTGCAG | 8120 fluorescence intensity (a.u.)
15 | TAGCTTAATATTTTTTTTCTCGCTAGCTTTATTTAAAATGCGGAGTCACCTAGTGCAG | 8170 fluorescence intensity (a.u.)
16 | ACTCTCTCCGTATTCGTATTTTAATGTATGACGCCGTTGACGGAGTCACCTAGTGCAG | 8550 fluorescence intensity (a.u.)
17 | GCATGTGTTCGTTATGTGTGGTTGGAGATTTTCTCCCACACGGAGTCACCTAGTGCAG | 8470 fluorescence intensity (a.u.)
18 | TTAATAGATGACGCCGTTGATTTTTTCTCACATGTTTGACCGGAGTCACCTAGTGCAG | 11600 fluorescence intensity (a.u.)
19 | ACTCCTCTTCTCTTCATTTTCTTCTTCCCCTGTGCTTCTCCGGAGTCACCTAGTGCAG | 10900 fluorescence intensity (a.u.)
20 | ACACAGGCAGCAGTAGCACCTCGATCCATCTACCATTTTACGGAGTCACCTAGTGCAG | 10200 fluorescence intensity (a.u.)
21 | GGTGGGCCGGGCTTTGCTTTTGCTTTAAACATTTGCGTGGCGGAGTCACCTAGTGCAG | 8680 fluorescence intensity (a.u.)

Row | Sequence | binding signal
22 | TGGGAGCTTTGCTTGGGGTGTGTGTGTGTTTGGGTGGTGCCGGAGTCACCTAGTGCAG | 10900 fluorescence intensity (a.u.)
23 | CTCTCCTCTCCTCGCTTCTTCGTCTCGCTTGCTCGCTCGCCGGAGTCACCTAGTGCAG | 8550 fluorescence intensity (a.u.)
24 | CGAATGGTCAAACATGTAGAAAAAAGTCAACGGTGTCATCCGGAGTCACCTAGTGCAG | 16900 fluorescence intensity (a.u.)
25 | TCGCGTAGGGGAGGGGTGAAATATATTTTTTATGCCGGGCCGGAGTCACCTAGTGCAG | 18000 fluorescence intensity (a.u.)
26 | GGGGAGGAATTATGGACTATTTGGATGGGCTTTTTTTACTCGGAGTCACCTAGTGCAG | 8030 fluorescence intensity (a.u.)
27 | CCCCACCGCCCACCGCCCACCGCCCACCCACCTCCGCACCCGGAGTCACCTAGTGCAG | 11600 fluorescence intensity (a.u.)
28 | AACGTACCACTCCCGTGGGCCGGACCAACACTCCTTCCCACGGAGTCACCTAGTGCAG | 9510 fluorescence intensity (a.u.)
29 | CGTGCCGCCGCCGCCGCCGCCATCCTCCGGCAACAACGGCCGGAGTCACCTAGTGCAG | 9650 fluorescence intensity (a.u.)
30 | CTTCCCTAAATGTTTAACGCCATTGACTTTTTTAAACATGCGGAGTCACCTAGTGCAG | 12900 fluorescence intensity (a.u.)
31 | TTGTTCTTCTTTTTTGGTCTGGTTTTTTTTGTGGTTTCTTCGGAGTCACCTAGTGCAG | 16700 fluorescence intensity (a.u.)
32 | TTTTCTCCTTTCGCGTTGCGTCCGCGATCCGATCGATCGACGGAGTCACCTAGTGCAG | 9560 fluorescence intensity (a.u.)
33 | CTCCCGAGGAAGATGACGAGGAGTCAGTCAACAGTTGACTCGGAGTCACCTAGTGCAG | 8130 fluorescence intensity (a.u.)
34 | TCGAACTATGTTTCTGGAGTTGTTTGTGTTAAAGTCCCAACGGAGTCACCTAGTGCAG | 8860 fluorescence intensity (a.u.)
35 | ATGGTGGCCGGTCTTTTTTCCTCTTCGCTCGATGCCAAAACGGAGTCACCTAGTGCAG | 8270 fluorescence intensity (a.u.)
36 | GTTATGTTAGGTCTGGTTTTTTGGCTGTAGCAGCAGCAGTCGGAGTCACCTAGTGCAG | 8510 fluorescence intensity (a.u.)
37 | CTTAATCGGTATGGGGAGAGTGTTCTTATTGTTTCATTTACGGAGTCACCTAGTGCAG | 16800 fluorescence intensity (a.u.)
38 | TCGAAATGTTTGACGCCGTTGACTTTTTAAGTATATGTTTCGGAGTCACCTAGTGCAG | 29200 fluorescence intensity (a.u.)
39 | CGGTTGCGGGTGGGCAGCGGCAGCGTCGCCGGCTGGGGCGCGGAGTCACCTAGTGCAG | 9840 fluorescence intensity (a.u.)
40 | CGGGGCCCAACGAGGTGGCGCCGTGGCTGGTGGGGCGGGTCGGAGTCACCTAGTGCAG | 9270 fluorescence intensity (a.u.)
41 | TTCCCCATGTTTTTTTGCCCACTAACTCACTAGCCACCACCGGAGTCACCTAGTGCAG | 10700 fluorescence intensity (a.u.)
42 | AATAGATGACGCCGTTGATTTTTTCTCACATGTTTGACCACGGAGTCACCTAGTGCAG | 11700 fluorescence intensity (a.u.)
